Tests used:
Assay in all cases: PBM binding z-score (relative to random genomic background probes); higher = stronger binding; sequences stand for … in GC…GCGATTGACAGCGTAGAATGAAGG
[1] = test system: FXR:RXRa (NR concentration 270 nM, RXRa partner concentration 90 nM)
Outline: (§1)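 Each nuclear receptor dimer, without ligand, was incubated for 1 h on custom Agilent 4×180K protein-binding microarrays. Binding was detected with antibodies against each partner (one per run), and scanned fluorescence was regression-normalized. The binding z-scores are referenced to random human genomic background probes.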

[2] = test system: LXRa:RXRa (NR concentration 270 nM, RXRa partner concentration 90 nM)
Outline: as §1

[3] = test system: LXRa homodimer (NR concentration 270 nM)
Outline: as §1

[4] = test system: LXRb:RXRa (NR concentration 270 nM, RXRa partner concentration 90 nM)
Outline: as §1

[5] = test system: LXRb homodimer (NR concentration 270 nM)
Outline: as §1

[6] = test system: PPARa:RXRa (NR concentration 270 nM, RXRa partner concentration 90 nM)
Outline: as §1

[7] = test system: PPARg:RXRa (NR concentration 180 nM, RXRa partner concentration 90 nM)
Outline: as §1

[8] = test system: PPARg:RXRa 270nM:90nM, anti-RXR (NR concentration 270 nM, RXRa partner concentration 90 nM)
Outline: as §1

[9] = test system: PPARg:RXRa 30nM:10nM, anti-RXR (NR concentration 30 nM, RXRa partner concentration 10 nM)
Outline: as §1

[10] = test system: PPARg:RXRa 90nM:30nM, anti-RXR (NR concentration 90 nM, RXRa partner concentration 30 nM)
Outline: as §1

[11] = test system: PPARg:RXRa DBDmut IVT, anti-RXR (DBD mutation: RXRa K156A/R161A, NR concentration 270 nM, RXRa partner concentration 90 nM)
Outline: as §1

[12] = test system: PPARg:RXRa IVT, anti-PPARg (NR concentration 270 nM, RXRa partner concentration 90 nM)
Outline: as §1

[13] = test system: PPARg DBDmut:RXRa IVT, anti-PPARg (DBD mutation: PPARg1 K132A/R137A, NR concentration 270 nM, RXRa partner concentration 90 nM)
Outline: as §1

[14] = test system: PPARg DBDmut IVT, anti-PPARg (DBD mutation: PPARg1 K132A/R137A, NR concentration 270 nM)
Outline: as §1

[15] = test system: PPARg homodimer (NR concentration 180 nM)
Outline: as §1

[16] = test system: PXR:RXRa (NR concentration 270 nM, RXRa partner concentration 90 nM)
Outline: as §1

[17] = test system: PXR homodimer (NR concentration 270 nM)
Outline: as §1

[18] = test system: RARa:RXR (NR concentration 270 nM, RXRa partner concentration 90 nM)
Outline: as §1

[19] = test system: RARa homodimer (NR concentration 270 nM)
Outline: as §1

[20] = test system: RARb:RXRa (NR concentration 270 nM, RXRa partner concentration 90 nM)
Outline: as §1

Sequence	PBM binding z-score [1]	PBM binding z-score [2]	PBM binding z-score [3]	PBM binding z-score [4]	PBM binding z-score [5]	PBM binding z-score [6]	PBM binding z-score [7]	PBM binding z-score [8]	PBM binding z-score [9]	PBM binding z-score [10]	PBM binding z-score [11]	PBM binding z-score [12]	PBM binding z-score [13]	PBM binding z-score [14]	PBM binding z-score [15]	PBM binding z-score [16]	PBM binding z-score [17]	PBM binding z-score [18]	PBM binding z-score [19]	PBM binding z-score [20]
TCGAGTAGTTTACCAATGGGGCATTCAGCTTTCT	-0.0204	-0.0341	-0.552	0.423	-0.375	-0.115	-0.798	0.325	0.821	0.499	0.933	-0.146	-0.382	0.0492	-0.418	-0.0619	-0.235	0.338	-0.982	0.0508
CCTGCTGGGCCAAAAAGGTCATTGATGCCGATAA	3.7	4.03	2.82	4.04	0.015	4.34	1.24	2.72	0.205	1.65	0.633	1.32	-0.602	-0.914	3.24	4.99	3.34	5.41	0.138	3.89
ATCTCTAGGTAAAGTTCAGTTAAAGATCGATAGA	1.31	2.28	1.98	1.67	1.22	2.39	3.27	4.32	2.38	3.95	2.25	2.63	1.03	0.905	2.02	2.33	1.72	1.81	1.83	2.78
CTCGAAAGGTCGTGCTCAGGTGAGTGTACCAAAC	5.56	4.02	0.294	3.22	0.22	4.73	2.35	4.01	1.05	2.56	1.29	1.94	-0.0151	0.438	1.83	3.52	0.0812	4.32	0.202	4.01
AATACAGGGTCATCGTAGTCCAGAGTACGCACAG	7.48	6.18	2.88	4.83	1.9	6.32	7.13	6.38	2.86	4.99	2.79	5.02	1.99	2.18	2.87	5.53	1.22	5.21	0.827	4.73
CAGCCTAGGTCATGGCCAGTATAGGAGGAACGTT	4.47	3.18	-0.187	1.92	-0.552	3.81	2.34	2.86	0.578	1.71	2.64	2.68	-0.045	-0.826	1.72	1.53	-0.702	2.45	0.132	3.99
CCGACTGGGGCAAGGTAACCATAACGCACAGCCA	-0.249	-0.173	-0.437	-0.227	-0.817	0.552	1.47	1.14	-0.222	0.712	2.79	2.75	0.115	-0.601	0.0706	-0.546	-0.376	0.0797	0.0514	0.619
TCGAGTAGGTTACCAATGTGGCATTCAGCTTTCT	0.261	1.41	-0.667	0.671	0.104	0.803	0.268	1.09	0.936	1.08	3.64	2.82	-0.0688	-0.478	-0.26	0.165	-0.485	0.147	-1.11	0.736
CCTAGTTGGTCAACGTCACACACGCTATAGGTAC	0.458	0.525	0.431	0.877	0.581	0.58	1.25	0.719	0.299	0.407	2.03	1.8	0.867	0.424	1.37	0.444	0.536	0.716	1.34	1.21
CCTACTTGGCCATCAGGTCATTGATATCAACGTT	2.95	1.81	2.06	2.21	0.454	2.12	0.623	1.36	0.665	1.13	1.33	1.93	0.603	0.617	1.82	1.95	1.62	2.17	1.76	2.19
TGTCAAAGTTGAAAGGTAACGTAAGTATCCACAC	1.27	1.12	-0.229	1.38	-0.452	3.49	5.4	5.19	2.72	4.73	-0.206	3.18	0.664	0.491	0.376	1.38	0.066	2.56	0.0354	2.15
CATGCTAGGTCATGGTCAGCTAATCTACAGTATG	3.66	3.18	0.549	1.79	-0.0133	3.24	2.36	2.83	1	2.3	3.61	3.51	0.62	0.712	1.58	1.4	-0.662	2.58	0.163	3.92
AGAATGAGGTTAAGATAAGGGAAACAGAATACAT	2.28	2.29	0.217	1.88	0.218	3.48	2.73	2.29	0.99	1.69	2.37	2.34	1.82	1.35	1.38	1.12	0.744	1.8	1.27	1.83
ACTATTAGTTGACTTTGGGCAACCGATACGACGC	0.0915	0.0714	0.0306	0.155	0.67	-0.00502	0.965	0.394	0.326	0.537	-0.00927	0.141	1.83	1.67	0.55	0.0456	0.199	0.481	0.975	0.454
AGAACGAGGGCAATGAGTTTATAGCACGGGTGGC	0.163	0.317	-0.472	-0.145	-0.322	1.25	1.55	0.876	0.119	0.36	3.6	2.75	0.304	-0.00705	-0.116	4.31	12.1	0.403	-0.186	2.44

From the supplement of paper PMC6555819
